# Source: PubChem
# p53ts 39C tox = qHTS Screen for Compounds that Selectively Target Cancer Cells with p53 Mutations: Cytotoxicity of p53ts Cells at the Nonpermissive Temperature; hit rate 1.5% among 130,000; H1299-p53A138V viability at 39C, ATP luminescence, 24 h; Potency, µM (titrated, usually from 46.1 µM), for the others: top-dose activity change, negative = cell killing, most hits filed as cytotoxic; also: nearly all actives have a fitted effect of over 55% in size
# HPGD inh = qHTS Assay for Inhibitors of HPGD (15-Hydroxyprostaglandin Dehydrogenase) | 15-hydroxyprostaglandin dehydrogenase [NAD(+)] (Homo sapiens), P15428 | purified HPGD, NADH fluorescence kinetic, PGE2 substrate | Potency, µM, for inactives: top-dose activity change, negative = inhibition, actives largely listed as inhibitors | hit rate 4.3% among 150,000 | AID 894, 2007; active = well fitted inhibition curve with a large enough effect, not every such curve was filed as active; inconclusive = small, poorly fitted or top-dose-only effect, or another doubt; inactive = no such curve, though single readings can be large or run the other way
# Target sequence (P15428 whole entry, looked up): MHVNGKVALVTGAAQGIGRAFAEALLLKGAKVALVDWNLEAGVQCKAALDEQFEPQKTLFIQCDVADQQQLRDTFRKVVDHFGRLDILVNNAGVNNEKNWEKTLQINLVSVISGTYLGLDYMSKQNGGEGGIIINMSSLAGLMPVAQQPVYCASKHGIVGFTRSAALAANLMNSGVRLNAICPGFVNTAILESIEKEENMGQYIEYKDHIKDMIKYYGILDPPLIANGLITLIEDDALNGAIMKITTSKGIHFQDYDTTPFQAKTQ
#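 NADH formation kinetics: reaction with 30 uM PGE2 and 1 mM NAD+ (final), 20 nM enzyme, Tris-HCl pH 8 with Tween 20, after 15 min compound preincubation at room temperature. Fluorescence change, last versus first of five reads.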
# 12-hLO inh = qHTS Assay for Inhibitors of 12-hLO (12-human lipoxygenase) | Polyunsaturated fatty acid lipoxygenase ALOX12 (Homo sapiens), P18054 | purified 12-hLO, xylenol orange hydroperoxide absorbance | Potency, µM (doses to about 57.1 µM), for inactives: at the top dose activity change, negative = inhibition, hits mostly inhibitors | hit rate 0.12% among 150,000 | AID 1452, 2008; also: nearly all actives have a fitted effect of over 55% in size
#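 Hydroperoxide formation by human 12-lipoxygenase from 40 uM arachidonic acid was followed colorimetrically via ferric-xylenol orange complex, using the 573/405 nm absorbance ratio. Enzyme concentration was 150 nM, with 30 min reaction at room temperature.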
# p53ts 32C kill = qHTS Screen for Compounds that Selectively Target Cancer Cells with p53 Mutations: Cytotoxicity of p53ts Cells at the Permissive Temperature; Potency, µM (series often up to 46.1 µM), inactives show top-dose activity change, negative = cytotoxicity, most hits filed as cytotoxic; hit rate 0.93% among 130,000; H1299-p53A138V at 32C, ATP luminescence viability, 24 h;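 also: 0% = DMSO and -100% = full killing by reference compound; nearly all actives have a fitted effect of over 55% in size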
#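 Viability by ATPlite luminescence after 24 h compound treatment (up to 46 uM) at the permissive 32C. Cells are H1299 carrying p53 A138V. Scale runs from DMSO basal to 100 uM tamoxifen as full kill; AC50 from Hill fits.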
# Starred values were filed as active, the others as inactive; ? = inconclusive; . = not tested or not shown; [ ] = remark or other dose. Most compounds without a hit are left out; they make up all but 4.4% or so of the library. Unless noted, calls follow the shape of the dose curve; as a rule, active = well fitted curve in the direction sought with a large enough effect; inconclusive = small, poorly fitted or top-dose-only effect, or another doubt; inactive = no such curve, though single readings can be large; an effect the other way counts as inactive or inconclusive. Unless noted, % is scaled to controls: 0 for no effect and ±100 for the full control effect; potency is read from the fitted curve at half-maximal effect.
SMILES,p53ts 39C tox,HPGD inh,12-hLO inh,p53ts 32C kill
O=C1CN(C(=O)CSc2nc(-c3ccc(Cl)cc3)cs2)c2ccccc2N1,.,12.6µM*,-0.7%,.
CCOc1ccccc1NC(=O)Nc1cc2c(cc1N1CCCCC1)n(CC)c(=O)n2CC,-23.5%,.,.,17.2%
CC(Oc1ccc(Cl)cc1Cl)C(=O)NC1=NN(c2ccccc2)C(=O)C1 (stereo not drawn),.,-6.3%,8.91µM*,.
O=C(c1ccncc1)c1ccc(NS(=O)(=O)c2ccc(Br)s2)cc1,.,28.2µM*,0.6%,.
O=C(NCc1ccco1)c1cccnc1Cl,.,?,-4.2%,.
CCOC(=O)N1CCN(S(=O)(=O)c2ccc(C(=O)Nc3nnc(CSC)o3)cc2)CC1,.,-7.4%,0.4%,.
CC(C)(C)C(=O)Nc1nc(=S)ss1,.,31.6µM*,-2.2%,.
Cc1cccc(OCC(=O)Nc2nonc2-c2ccc(Br)cc2)c1C,-2.6%,.,.,1.4%
Oc1c(C(Nc2nc3ccccc3s2)c2ccco2)ccc2cccnc12 (stereo not drawn),?,-5.0%,-14.2%,0.5%
COc1cc([C@H]2Oc3cc([C@H]4Oc5cc(O)cc(O)c5C(=O)[C@@H]4O)ccc3O[C@@H]2CO)ccc1O,23.2%,-23.6%,5.0%,9.4%[1.84 µM]
C/C(=N\NC(=O)c1ccncc1)c1ccc2ccccc2c1O,2µM*,-12.4%,0.9%[11.4 µM],?
COc1ccc(-c2noc(C(C)n3nc(C)c([N+](=O)[O-])c3C)n2)cc1OC (stereo not drawn),.,-11.8%,-2.3%,.
CCOc1ccc(N(C)S(=O)(=O)c2ccc3[nH]cc(C(=O)NCC4CCCO4)c(=O)c3c2)cc1 (stereo not drawn),-17.0%,14.1µM*,-12.3%,11.8%
CC(=O)c1ccc(NC(=O)C(Cc2ccccc2)NS(=O)(=O)c2ccc3c(c2)CCC(=O)N3)cc1 (stereo not drawn),-13.1%,.,.,0.5%
CC(C)OCc1cc(CN2CCN(c3cccc(C(F)(F)F)c3)CC2)c(O)c2ncccc12,15.8µM*,.,.,-18.0%
Cc1ccc(OCC(=O)Nc2ccc3nc(SCC(N)=O)sc3c2)cc1,25.5%,.,.,-9.3%
COc1ccc(CC(=O)c2ccccc2C(=O)O)cc1,10µM*,-6.7%,-3.3%,?
O=c1cc(-c2cccc(O)c2)oc2c(O)c(O)ccc12,25.1µM*,3.16µM*,-27.2%,?
CCc1ccccc1NC(=O)C(C)n1nc(-c2ccc(C)c(C)c2)ccc1=O (stereo not drawn),2.7%,.,.,-7.3%
CCn1c(CNc2ccc(Cl)cc2)nnc1SCC(=O)OC1CCCCC1,-12.7%,-18.5%,-0.9%,-7.6%
CC1CCN(C(=O)CSc2nnc(-c3cccnc3)n2C2CCCCC2)CC1,-0.4%,22.4µM*,5.6%,3.6%
COc1cccc(OCCNC(=O)CSc2ccc(C(F)(F)F)cc2[N+](=O)[O-])c1,.,-25.0%,-0.3%,.
CCn1cnc2cc(NC(=O)c3ccco3)ccc21,8.91µM*,-10.7%,2.9%,12.6µM*
Cc1ccc(C(C)C)c(OCCSc2nc3ccccc3n2CC(O)CO)c1 (stereo not drawn),?,.,.,-12.8%
O=C(/C=C/c1ccccc1)NCCSCc1ccc(Cl)cc1,.,-11.0%,-1.8%,.
SMILES,p53ts 39C tox,HPGD inh,12-hLO inh,p53ts 32C kill
O=C1OC(C2=CCCCC2)=NC12CC2,0.7%[9.22 µM],.,.,-3.4%[9.22 µM]
CCCCN(CC)C(=O)c1ccc(-c2ccccc2)cc1,.,2µM*,-0.4%,.
Cc1ccc(NC(=O)NCCOCCn2c(=O)oc3ccccc32)cc1C,-17.8%,.,.,-14.0%
Cc1scc(C(=O)NCc2ccco2)c1-c1ccccc1,1.4%,31.6µM*,-22.2%,-1.4%
c1ccc2[nH]c(CN3CCOCC3)nc2c1,.,?,1.0%,.
C[C@@H]1CC[C@H]2[C@H](C)[C@H]3CC[C@H]4C5[C@@H](O)CC6=CC(=O)CC[C@]6(C)[C@H]5C[C@H]4C3C(=O)N2C1 (stereo partly drawn),.,-1.9%,.,.
CCN(CC)S(=O)(=O)c1ccc(OC)c(NC(=O)c2sc3ccccc3c2Cl)c1,17.3%,.,.,-1.4%
CCOC(=O)N/N=C/c1ccc(OCCSc2ccc(Cl)cc2)c(OC)c1,.,-24.4%,-1.5%,.
COCCCNC(=O)C1CCN(c2nc3ccc(Cl)cc3[nH]2)CC1,19.9%,.,.,21.8%
S=C1NC(c2cccs2)=CC(c2ccc(Br)cc2)N1 (stereo not drawn),.,31.6µM*,?,.
Cn1c(SCc2nnc3n2CCCCC3)nc2ccccc21,4.5%,25.1µM*,-2.1%,0.8%
CC1CCN(c2c(NCC3CCC(C(=O)N4CCCCC4)CC3)c(=O)c2=O)CC1 (stereo not drawn),.,0.501µM*,-5.0%,.
N#Cc1ccc(N=c2ssnc2Cl)cc1,.,2µM*,-5.0%,.
CN1CCc2cc(Cl)c(O)cc2[C@H](c2ccccc2)C1,8.3%,.,-7.4%,-17.3%
COc1ccc(C(=O)c2c[nH]c(C(=O)NCC3CCCO3)c2)cc1 (stereo not drawn),.,2µM*,-10.3%,.
O=C(O)c1ccccc1N/N=C\c1ccnc2ccccc12,.,12.6µM*,2.0%,.
O=C(O)CC1S/C(=N/N=C/C=C/c2ccccc2[N+](=O)[O-])NC1=O (stereo not drawn),.,-13.8%,-0.6%,.
CC1=NN(c2ccccc2)C(=O)/C1=C\c1ccc(Br)s1,.,28.2µM*,-4.2%,.
COc1ccc(-n2nnc3c(SCC(=O)OCc4ccccc4)ncnc32)cc1,?,-1.5%,-5.1%,-7.1%
O=C(O)c1ccccc1[N+](=O)[O-],5.2%,-3.0%,-0.8%,8.3%[1.84 µM]
CC(=O)Nc1ccc(S(=O)(=O)Oc2ccc(C(=S)N3CCCCC3)cc2)cc1,.,15.8µM*,2.6%,.
Cc1ccc(NC(=O)COC(=O)C2CC2)c(Br)c1,.,17.8µM*,0.5%,.
Cc1cc(C)n(CCc2nc(-c3ccc(F)cc3)cs2)n1,.,25.1µM*,-1.3%,.
Cc1cc(C)c(/C=C2/C(=O)Nc3ccccc32)[nH]1,?,.,-8.3%,19.7%
COc1ccc(Nc2nc3c(S(=O)(=O)c4ccccc4)nnn3c3ccc(Cl)cc23)cc1,10µM*,.,.,?
CCCSc1cc(NCCOC(=O)CCC)c([N+](=O)[O-])c2nonc12,.,-16.8%,-8.6%,.
COC(=O)CSc1nc(C)c(C(C)=O)cc1C#N,.,-12.6%,8.8%,.
O=c1oc(-c2cc3ccccc3o2)nc2sc3c(c12)CCCC3,-5.4%,-6.0%,4.1%,7.4%
CC(=O)c1nc(N2C(=O)CC(Cc3ccccc3)C2=O)sc1C (stereo not drawn),.,28.2µM*,-4.6%,.
Cc1ccccc1C(=O)O/N=C(\N)c1cccc([N+](=O)[O-])c1,.,2.82µM*,9.3%,.
